According to PubChem BioAssay (NCATS):
Inconclusive results are not listed. A call without a number means that no potency is given here. The source made the active and inactive calls. Calls follow the shape of the dose curve; as a rule, active = well fitted cell-killing curve with a large enough effect; inconclusive = small, poorly fitted or top-dose-only effect, or effect the other way; inactive = flat fitted curve, though single readings scatter. Where a SMILES comes first, the peptide text is derived from it. Bridges are numbered along the chain shown (N, C = ends). [ ]: non-standard residue; d: D form. The star is where a group is joined. X1 = CCC(C)C(N)C1=NC(C(=O)*)CS1; dOrn = NCCC[C@@H](N)C(=O)O

What follows are compounds tested on C33A (assay: Primary qHTS to identify gynecologic anti-cancer compounds using libraries of approved drugs and bioactive compounds (AID 1345084; also: nearly all actives have a fitted effect of over 55% in size)). Details: Gynecologic cancer cell panel viability, ATPlite luminescence, 48 h; series mostly up to 57.5 µM.
How it was run: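 Measured: luminescence after ATPlite addition (15 min, RT). Exposure: 48 h, 37 C, 5% CO2.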

Which Potency does the source give for `OC[C@H]1O[C@@H](OC(CCCCc2ccc(O)cc2)CCc2ccc(O)cc2)[C@H](O[C@@H]2OC[C@](O)(CO)[C@H]2O)[C@@H](O)[C@@H]1O` (stereo not given in full) here?
Its Potency is “inactive”.

Which Potency does the source give for `C=C(C)[C@H]1C[C@@H](O)C(=C)CC[C@@H](O)C(=C)[C@@H](O)C1` here?
Its Potency is “inactive”.

How did the Potency turn out when `CN1C(=O)c2ccccc2NC(=O)[C@]12O[C@@H]2c1cccc(O)c1` was run?
Its Potency is “inactive”.

Which Potency does the source give for `C=C1C(=O)O[C@H]2[C@H]1[C@@H](OC(=O)C(C)CO)C[C@@]1(C)[C@H](O)CCC(=O)[C@H]21` (stereo not given in full) here?
Its Potency is “inactive”.

`N[C@@H](CC(=O)N1CCn2c(nnc2C(F)(F)F)C1)Cc1[nH]nc2c(F)c(F)ccc12` was tested. Which Potency did it give?
Its Potency is “inactive”.

Which Potency does the source give for `CC1=CC(=O)CC(C)(C)C1(O)CCC(C)O` (stereo not given) here?
The Potency was “inactive”.

How did the Potency turn out when `O=C(O)Cc1nn(Cc2nc3cc(C(F)(F)F)ccc3s2)c(=O)c2nccnc12` was run?
The Potency was “inactive”.

`CCOC(=O)[C@H](CCc1ccccc1)CC1(C(=O)N[C@H]2CCc3ccccc3N(CC(=O)O)C2=O)CCCC1` was tested. Which Potency did it give?
Its Potency is “inactive”.

How did the Potency turn out when `COc1cc(/C=C/C(=O)OC2[C@H](O)CC(O)(C(=O)O)C[C@H]2O)ccc1O` (stereo not given in full) was run?
The Potency was “inactive”.

With `Cn1ccnc1CCOC(c1cc2nccc(C(=O)O)c2[nH]1)c1ccccc1Cl` (stereo not given) as the compound, how does the Potency read?
The Potency was “inactive”.

For `C/C=C(\C)C(=O)O[C@H]1[C@H](O)[C@]2(COC(C)=O)[C@H](O)C[C@]3(C)C(=CCC4[C@@]5(C)CC[C@H](O[C@@H]6O[C@H](C(=O)O)[C@@H](O[C@@H]7O[C@H](CO)[C@@H](O)[C@H](O)[C@H]7O)[C@H](O)[C@H]6O[C@@H]6O[C@H](CO)[C@@H](O)[C@H](O)[C@H]6O)[C@](C)(CO)C5CC[C@]43C)[C@@H]2CC1(C)C` (stereo not given in full), which activity change, negative = cytotoxicity is on record?
Its activity change, negative = cytotoxicity is 1.25% [at 11.6 µM] (inactive).

With `CC1=CCC2C(C)(CO)CCCC2(CO)C1CO` (stereo not given) as the compound, how does the Potency read?
Its Potency is “inactive”.

`COc1cccc2c1CCC[C@H]2CN(C)CCc1ccc2ccoc2c1` was tested. Which Potency did it give?
The Potency was “inactive”.

How did the Potency turn out when `COC(=O)CC1(O)C(=O)Nc2ccccc21` (stereo not given) was run?
The Potency was “inactive”.

With `C=C1CCC2C(C)(C)C(O)CCC2(C)C1CCC(C)CCOC(=O)CCC(=O)O` (stereo not given) as the compound, how does the Potency read?
The Potency was “inactive”.

How did the Potency turn out when `CC(=O)O[C@H]1C[C@@H]2[C@]3(CC[C@]4(C)[C@@H](C5(C)CCC(C(C)(C)O)O5)[C@@H](O)C[C@@]24C)C[C@@]32CC[C@H](O[C@@H]3OC[C@@H](O)[C@H](O)[C@H]3O)C(C)(C)[C@H]12` (stereo not given in full) was run?
The Potency was “inactive”.

For `CCCCS(=O)(=O)Nc1ncnc(OCCOc2ncc(Br)cn2)c1-c1ccc(Br)cc1`, which Potency is on record?
Its Potency is “inactive”.

How did the activity change, negative = cytotoxicity turn out when `C[C@@H]1O[C@@H](O[C@H]2[C@H](OC(=O)C34CCC(C)(C)CC3C3=CCC5C6(C)CC(O)C(O[C@@H]7O[C@H](CO)[C@@H](O)[C@H](O)[C@H]7O)C(C)(C(=O)O)C6CCC5(C)C3(CO)CC4)O[C@H](C)[C@H](O)[C@@H]2O)[C@H](O)[C@H](O)[C@H]1O[C@@H]1OC[C@@H](O)[C@H](O)[C@H]1O` (stereo not given in full) was run?
Its activity change, negative = cytotoxicity is 7.58% [at 11.6 µM] (inactive).

How did the Potency turn out when `CC1NC(=O)C(Cc2c[nH]c3ccccc23)NC1=O` (stereo not given) was run?
Its Potency is “inactive”.

How did the Potency turn out when `CC(=O)c1c(O)cc2cccc3c2c1CC(C)(O)O3` (stereo not given) was run?
The Potency was “inactive”.

`CC(C#N)C(C)O[C@@H]1O[C@H](CO)[C@@H](O)[C@H](O)[C@H]1O` (stereo not given in full) was tested. Which Potency did it give?
Its Potency is “inactive”.

For `CC(C)C(=O)O[C@@H]1[C@@H](O)[C@@H](O[C@H]2O[C@H](CO)[C@@H](O)[C@H](O)[C@H]2O)O[C@H](CO)[C@H]1O`, which Potency is on record?
The Potency was “inactive”.

With `COc1ccccc1CC(C(=O)O)N(C)C(=O)c1ccccc1` (stereo not given) as the compound, how does the Potency read?
Its Potency is “inactive”.

For `C/C(=C/CO)CC[C@@H]1[C@@]2(C)CCC[C@](C)(C(=O)O)C2CC[C@@]1(C)O` (stereo not given in full), which Potency is on record?
Its Potency is “inactive”.

`COc1cc(C(O)C(CO)Oc2ccc(CCCO[C@@H]3O[C@@H](C)[C@H](O)[C@@H](O)[C@H]3O)cc2OC)ccc1O` (stereo not given in full) was tested. Which Potency did it give?
The Potency was “inactive”.

Which activity change, negative = cytotoxicity does the source give for `C[C@@H]1O[C@@H](O[C@H]2[C@H](O[C@H]3[C@H](O[C@H]4CC[C@@]5(C)C(CC[C@]6(C)C5CC=C5[C@@H]7CC(C)(C(=O)O)C[C@@H](O)[C@]7(C)CC[C@]56C)[C@@]4(C)CO)O[C@H](C(=O)O)[C@@H](O)[C@@H]3O)O[C@H](CO)[C@H](O)[C@@H]2O)[C@H](O)[C@H](O)[C@H]1O` (stereo not given in full) here?
The activity change, negative = cytotoxicity was 4.66% [at 11.6 µM] (inactive).

`CC(=O)O[C@H]1[C@H](Oc2ccccc2COC(=O)C2(O)C=CCCC2=O)O[C@H](CO)[C@@H](O)[C@@H]1O` (stereo not given in full) was tested. Which Potency did it give?
Its Potency is “inactive”.

For `NC(=O)[C@H]1CCCCc2c1[nH]c1ccc(Cl)cc21`, which Potency is on record?
Its Potency is “inactive”.

With `COc1ccc(/C=C/C(=O)O[C@H]2[C@@H]3C=CO[C@@H](O[C@@H]4O[C@H](CO)[C@@H](O)[C@H](O)[C@H]4O)[C@@H]3[C@@]3(CO)O[C@@H]23)cc1O` as the compound, how does the Potency read?
Its Potency is “inactive”.

How did the Potency turn out when `COc1c(OC2OC(CO)C(O)C(O)C2O)ccc(O)c1C(=O)OCc1ccccc1O[C@@H]1O[C@H](CO)[C@@H](O)[C@H](O)[C@H]1O` (stereo not given in full) was run?
Its Potency is “inactive”.

Which Potency does the source give for `CC1CCC2(C)C(CC(O)C(O)C23CO3)C1(C)CCC1=CC(=O)OC1O` (stereo not given) here?
Its Potency is “inactive”.

`CCC(C)C(N)C1=NC(C(=O)N[C@@H](CC(C)C)C(=O)N[C@H](CCC(=O)O)C(=O)N[C@H](C(=O)N[C@H]2CCCCNC(=O)[C@H](CC(N)=O)NC(=O)[C@@H](CC(=O)O)NC(=O)[C@H](Cc3cnc[nH]3)NC(=O)[C@@H](Cc3ccccc3)NC(=O)[C@H]([C@@H](C)CC)NC(=O)[C@@H](CCCN)NC2=O)[C@@H](C)CC)CS1` (stereo not given in full) (X1-L[dE]IK[dOrn]I[dF]H[dD]N; lactam 4-C) was tested. Which Potency did it give?
The Potency was “inactive”.

How did the Potency turn out when `C[C@@]12C[C@]3(O)O[C@H](O1)[C@]1(COC(=O)c4ccccc4)[C@H]3C[C@@]12O[C@@H]1O[C@H](COC(=O)c2ccccc2)[C@@H](O)[C@H](O)[C@H]1O` was run?
Its Potency is “inactive”.

How did the Potency turn out when `C=CC1C(O[C@@H]2O[C@H](CO)[C@@H](O)[C@H](O)[C@H]2O)OC=C(C(=O)OC)C1Cc1nccc2c1[nH]c1ccccc12` (stereo not given in full) was run?
The Potency was “inactive”.

With `Cc1c(-c2ccnn2C)cc(C(=O)NCc2ccc(S(C)(=O)=O)cn2)c(=O)n1-c1cccc(C(F)(F)F)c1` as the compound, how does the Potency read?
Its Potency is “inactive”.

`CCOc1ccc(C(Nc2ccccn2)c2ccc3ccc(C)nc3c2O)cc1C` (stereo not given) was tested. Which Potency did it give?
Its Potency is “inactive”.

For `CC(=O)c1c(O)cc2c(c1C)C(=O)CC(O)C2` (stereo not given), which Potency is on record?
Its Potency is “inactive”.

With `O=C(/C=C/c1ccc(O)cc1)OCC1=CC2OC(=O)C3=CO[C@@H](O[C@@H]4O[C@H](CO)[C@@H](O)[C@H](O)[C@H]4O)[C@H]1[C@@H]32` (stereo not given in full) as the compound, how does the Potency read?
Its Potency is “inactive”.

With `CCC1CC2C(C)=CC3CCCCC3C2(C)C2(OC(=O)C(C)(O)OC2=O)O1` (stereo not given) as the compound, how does the Potency read?
Its Potency is “inactive”.

Which Potency does the source give for `CC12CCC3C(C)(C)C(O)CCC3(C)C1Cc1c(oc(C(=O)O)cc1=O)O2` (stereo not given) here?
The Potency was “inactive”.
